This note sets out measurements from PubChem BioAssay (EPA / NIEHS).

A short description of experiment [1]: ATG_GLI_CIS: Attagene CIS-FACTORIAL HepG2 Assay for human Zinc Finger Protein GLI1 (AID 2282945). The conditions noted are these: HepG2, Attagene cis-factorial reporter mRNA, GLI element; actives raise or lower the signal. The essentials:
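HepG2 cells transiently transfected with cis-promoter multiplexed reporter units report endogenous transcription factor activity. After 24 h chemical exposure, reporter mRNA was quantified by RT-PCR, 6-FAM labelling, HpaI digestion and capillary electrophoresis, with bidirectional fitting against DMSO.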

Experiment [2] concerns the target Bile acid receptor (Homo sapiens) (UniProt Q96RI1). Nature of the experiment: ATG_IR1_CIS: Attagene CIS-FACTORIAL HepG2 Assay for human Nuclear Receptor Subfamily 1 Group H Member 4 (NR1H4), IR1 submotif (AID 2282946). The conditions noted are these: IR1 reporter transcription, actives raise or lower the signal. The method, boiled down:
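Readout: reporter transcript levels by RT-PCR with fluorescent capillary electrophoresis, from HepG2 cells transiently transfected with multiplexed cis-regulated reporters and dosed 24 h. Gain- or loss-of-signal fitted versus DMSO negative control.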

Experiment [3] in a line: ATG_ISRE_CIS: Attagene CIS-FACTORIAL HepG2 Assay for human Interferon Regulatory Factor 1 (IRF1) binding to an Interferon-Stimulated Response Element (ISRE) (AID 2282948). The conditions noted are these: HepG2 ISRE cis-reporter (Attagene), mRNA transcription readout; actives raise or lower the signal. The method, boiled down:
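Uses HepG2 liver cells transfected with cis-regulated reporters and measures mRNA 24 h post-dosing through RT-PCR, primer-extension labelling and capillary electrophoresis, with DMSO as negative control.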

A short description of experiment [4]: ATG_M_32_CIS: Attagene CIS-FACTORIAL HepG2 Assay for M32 Transcription Factor (Internal Marker) (AID 2282949).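 Also: background control marker of the multiplexed CIS panel rather than a real target.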 The conditions noted are these: HepG2 Attagene cis-factorial M32 reporter, mRNA; actives raise or lower the signal. The essentials: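 HepG2 transfectants (cis-regulated reporter transcription units) dosed 24 h. Reporter mRNA by RT-PCR plus CE, analysed as gain or loss relative to DMSO.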

Experiment [5] can be described thus: ATG_M_06_CIS: Attagene CIS-FACTORIAL HepG2 Assay for M06 Transcription Factor (Internal Marker) (AID 2282950). The conditions noted are these: HepG2 Attagene CIS-FACTORIAL M06 internal marker reporter; actives raise or lower the signal. The essentials:
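HepG2 cells transiently transfected with cis-regulated multiple reporter transcription units were exposed to chemical for 24 h; reporter mRNA was quantified by RT-PCR, 6-FAM primer labelling, HpaI digestion and capillary electrophoresis, fitted bidirectionally against DMSO.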

Experiment [6] has as its target Hepatocyte nuclear factor 6 (Homo sapiens) (UniProt Q9UBC0). Nature of the experiment: ATG_HNF6_CIS: Attagene CIS-FACTORIAL HepG2 Assay for human Hepatocyte Nuclear Factor 6 (HNF6) (AID 2282952). The conditions noted are these: HepG2 Attagene cis-factorial HNF6 reporter transcription; actives raise or lower the signal. The essentials: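 Readout: fluorescent reporter-transcript fragments resolved by capillary electrophoresis after RT-PCR, reflecting endogenous factor activity in transfected HepG2. Exposure 24 h. Gain or loss of signal fitted bidirectionally against DMSO.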

The target in experiment [7] is Heat shock factor protein 1 (Homo sapiens) (UniProt Q00613). Put plainly: ATG_HSE_CIS: Attagene CIS-FACTORIAL HepG2 Assay for human Heat Shock Transcription Factor 1 (HSE) (AID 2282953). The conditions noted are these: HepG2 HSE cis-reporter, Attagene RNA transcription; actives raise or lower the signal. The method, boiled down: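 HepG2 cells transiently transfected with multiple reporter transcription units under cis-regulatory promoter control, measuring endogenous transcription factor activity. After 24 h chemical exposure, reporter mRNA quantified by RT-PCR, fluorescent labelling, HpaI digestion and capillary electrophoresis; bidirectional fit versus DMSO.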

A short description of experiment [8]: ATG_MRE_CIS: Attagene CIS-FACTORIAL HepG2 Assay for human Metal Responsive Element (MRE) (AID 2282954). The conditions noted are these: HepG2 MRE cis-reporter transcription, Attagene multiplex; actives raise or lower the signal. The method, boiled down:
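Cells were transfected with cis-promoter reporter transcription units, then dosed for 24 h. RNA was reverse-transcribed, amplified, fluorescently labelled and resolved by capillary electrophoresis, and activity was fitted in both directions relative to DMSO.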

Experiment [9] in a line: ATG_PBREM_CIS: Attagene CIS-FACTORIAL HepG2 Assay for human Phenobarbital-responsive Enhancer Module (PBREM) (AID 2282955). The conditions noted are these: HepG2 PBREM cis-reporter, Attagene multiplexed transcription; actives raise or lower the signal. The essentials: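 Readout: reporter mRNA, fluorescent RT-PCR fragments separated by capillary electrophoresis. System: HepG2 transiently transfected with cis-regulated reporter units. Exposure: 24 h. Analysis: bidirectional, DMSO baseline.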

Experiment [10] in a line: ATG_PXRE_CIS: Attagene CIS-FACTORIAL HepG2 Assay for human Pregnane X Receptor Element (PXRE) (AID 2282957). The conditions noted are these: HepG2 Attagene CIS-FACTORIAL PXRE reporter, mRNA; actives raise or lower the signal. The method, boiled down: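 Read-out: fluorescence of reporter-specific RT-PCR products resolved by capillary electrophoresis, fitted bidirectionally relative to DMSO. Human HepG2 liver cells carried transfected cis-promoter reporter units and were exposed to chemicals for 24 h.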

Experiment [11] in a line: ATG_PPRE_CIS: Attagene CIS-FACTORIAL HepG2 Assay for human Peroxisome Proliferator-activated Response Element (PPRE) (AID 2282958). The conditions noted are these: HepG2 PPRE cis-element reporter, Attagene transcription factor profiling; actives raise or lower the signal. The method, boiled down: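 After human HepG2 hepatoma cells were transiently transfected with cis-promoter reporter constructs, they were exposed to test chemicals for 24 hours. Reporter RNA was then reverse-transcribed, PCR-amplified, FAM-labeled, HpaI-digested and quantified by capillary electrophoresis.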

Experiment [12] can be described thus: ATG_RORE_CIS: Attagene CIS-FACTORIAL HepG2 Assay for human RAR-related Orphan Receptor Element (RORE) (AID 2282959). The conditions noted are these: HepG2 Attagene cis-factorial RORE reporter, mRNA; actives raise or lower the signal. The essentials:
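Measured here: transcript induction of a cis-regulated reporter in HepG2 cells transiently transfected via FuGene 6. After 24 h, RNA was processed by RT-PCR and fluorescent capillary electrophoresis; DMSO defined baseline activity.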

The target in experiment [13] is Transcription factor Sp1 (Homo sapiens) (UniProt P08047). Put plainly: ATG_Sp1_CIS: Attagene CIS-FACTORIAL HepG2 Assay for human Specificity Protein 1 (Sp1) (AID 2282961). The conditions noted are these: HepG2 Sp1 cis-reporter transcription, actives raise or lower the signal. The method, boiled down: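 After transient transfection of HepG2 cells with cis-promoter reporter units and 24 h chemical treatment, reporter transcripts were quantified by RT-PCR and capillary electrophoresis fluorescence. Gain- and loss-of-signal fitted against DMSO.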

Experiment [14] can be described thus: ATG_SREBP_CIS: Attagene CIS-FACTORIAL HepG2 Assay for human Sterol Regulatory Element Binding (SREBP) (AID 2282962). The conditions noted are these: HepG2 Attagene cis-factorial SREBP reporter, mRNA; actives raise or lower the signal. The essentials:
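In this cis-format assay, HepG2 liver cells express reporters controlled by promoter elements responsive to native transcription factors. Exposure lasts 24 h; reporter mRNA fluorescence from capillary electrophoresis gives the signal, fitted bidirectionally against DMSO.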

Experiment [15] has as its target Signal transducer and activator of transcription 3 (Homo sapiens) (UniProt P40763). Nature of the experiment: ATG_STAT3_CIS: Attagene CIS-FACTORIAL HepG2 Assay for human Signal Transducer and Activator of Transcription 3 (STAT3) (AID 2282963). The conditions noted are these: HepG2, Attagene cis-factorial STAT3 reporter transcription; actives raise or lower the signal. The essentials:
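HepG2, MRTU-transfected, 24 h dosing. RNA → RT → PCR → FAM label → HpaI → CE. Bidirectional fit vs DMSO.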

A short description of experiment [16]: ATG_TA_CIS: Attagene CIS-FACTORIAL HepG2 Assay for human TA Basal Promoter (AID 2282964). The conditions noted are these: HepG2 Attagene CIS-factorial TA basal promoter reporter; actives raise or lower the signal. The method, boiled down:
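HepG2 cells transiently transfected with multiplexed cis-promoter reporter units, dosed 24 h. Reporter mRNA measured by RT-PCR, 6-FAM labelling, HpaI digestion and capillary electrophoresis; bidirectional fit versus DMSO baseline, serving as background control.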

Experiment [17] concerns the target Hypoxia-inducible factor 1-alpha (Homo sapiens) (UniProt Q16665). Put plainly: ATG_HIF1a_CIS: Attagene CIS-FACTORIAL HepG2 Assay for human Hypoxia Inducible Factor 1 (HIF1A) (AID 2282951). The conditions noted are these: HepG2 Attagene cis-factorial HIF1a reporter transcription; actives raise or lower the signal. The essentials:
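Endogenous-TF cis reporter readout, human HepG2 cells, 24 h incubation; mRNA detected via RT-PCR and capillary electrophoresis fluorescence; DMSO-normalised bidirectional fitting.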

The target of experiment [18] is Paired box protein Pax-6 (Homo sapiens) (UniProt P26367). Nature of the experiment: ATG_Pax6_CIS: Attagene CIS-FACTORIAL HepG2 Assay for human Paired Box 6 (PAX6) (AID 2282956). The conditions noted are these: HepG2 CIS-FACTORIAL PAX6 reporter transcription, RNA readout; actives raise or lower the signal. The essentials: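 DMSO-referenced bidirectional fits of reporter mRNA fluorescence; HepG2 with transient cis-promoter MRTUs, 24 h post-dose, RT-PCR plus capillary electrophoresis detection.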

The nature of experiment [19]: ATG_Sox_CIS: Attagene CIS-FACTORIAL HepG2 Assay for human SRY-box transcription factor (SOX) (AID 2282960). The conditions noted are these: HepG2 Attagene cis-factorial SOX reporter, mRNA; actives raise or lower the signal. The method, boiled down: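 Using transiently transfected HepG2 cells, reporter transcription driven by cis elements was assessed 24 h after dosing. Signal was fluorescence of capillary-separated RT-PCR products, with DMSO defining baseline activity.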

Experiment [20] can be described thus: ATG_GRE_CIS: Attagene CIS-FACTORIAL HepG2 Assay for human Glucocorticoid Response Elements (GRE) (AID 2282947). The conditions noted are these: HepG2 GRE cis-reporter, Attagene multiplex mRNA; actives raise or lower the signal. The method, boiled down:
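Cells (HepG2) bearing transfected cis-promoter reporter transcription units were treated with chemical for 24 hours. Reporter mRNA was measured via RT-PCR with capillary electrophoresis, and activity was fitted in both directions relative to DMSO.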

Calls of active or inactive are those of the source. The calls were made as follows: active = hit-call score of the fitted dose curve at least 0.9, where 1 is the maximum; inactive = score below 0.9.

Chain of Hepatocyte nuclear factor 6 (Homo sapiens) (Q9UBC0 whole entry, looked up, the tested form may be a part): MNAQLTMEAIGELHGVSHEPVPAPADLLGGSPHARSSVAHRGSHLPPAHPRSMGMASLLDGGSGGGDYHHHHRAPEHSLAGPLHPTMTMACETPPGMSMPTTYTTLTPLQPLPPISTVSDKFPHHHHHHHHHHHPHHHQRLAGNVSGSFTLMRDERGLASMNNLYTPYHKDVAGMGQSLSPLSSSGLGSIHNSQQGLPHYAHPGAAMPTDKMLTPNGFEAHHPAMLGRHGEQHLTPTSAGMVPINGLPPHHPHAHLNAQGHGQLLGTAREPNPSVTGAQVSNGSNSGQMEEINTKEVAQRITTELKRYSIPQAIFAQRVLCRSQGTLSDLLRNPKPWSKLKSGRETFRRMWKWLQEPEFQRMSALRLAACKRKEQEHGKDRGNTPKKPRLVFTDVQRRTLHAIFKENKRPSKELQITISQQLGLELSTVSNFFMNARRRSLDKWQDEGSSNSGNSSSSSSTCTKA
Chain of Heat shock factor protein 1 (Homo sapiens) (Q00613 whole entry, looked up): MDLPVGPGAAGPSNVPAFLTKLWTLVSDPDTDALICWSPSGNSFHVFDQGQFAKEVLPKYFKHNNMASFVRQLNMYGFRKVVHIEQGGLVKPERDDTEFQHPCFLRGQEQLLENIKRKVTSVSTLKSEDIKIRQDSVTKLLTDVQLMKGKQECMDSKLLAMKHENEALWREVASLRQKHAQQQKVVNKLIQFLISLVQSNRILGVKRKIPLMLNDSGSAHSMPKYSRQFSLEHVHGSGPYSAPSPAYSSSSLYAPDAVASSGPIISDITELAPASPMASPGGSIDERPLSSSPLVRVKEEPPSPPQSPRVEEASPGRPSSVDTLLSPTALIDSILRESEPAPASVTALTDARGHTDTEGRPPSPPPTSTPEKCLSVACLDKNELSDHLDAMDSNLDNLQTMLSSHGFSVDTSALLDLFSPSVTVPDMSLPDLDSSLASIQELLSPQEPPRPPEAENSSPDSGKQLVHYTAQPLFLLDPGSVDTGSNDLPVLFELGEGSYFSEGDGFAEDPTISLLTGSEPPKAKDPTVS
Chain of Signal transducer and activator of transcription 3 (Homo sapiens) (P40763 whole entry, looked up): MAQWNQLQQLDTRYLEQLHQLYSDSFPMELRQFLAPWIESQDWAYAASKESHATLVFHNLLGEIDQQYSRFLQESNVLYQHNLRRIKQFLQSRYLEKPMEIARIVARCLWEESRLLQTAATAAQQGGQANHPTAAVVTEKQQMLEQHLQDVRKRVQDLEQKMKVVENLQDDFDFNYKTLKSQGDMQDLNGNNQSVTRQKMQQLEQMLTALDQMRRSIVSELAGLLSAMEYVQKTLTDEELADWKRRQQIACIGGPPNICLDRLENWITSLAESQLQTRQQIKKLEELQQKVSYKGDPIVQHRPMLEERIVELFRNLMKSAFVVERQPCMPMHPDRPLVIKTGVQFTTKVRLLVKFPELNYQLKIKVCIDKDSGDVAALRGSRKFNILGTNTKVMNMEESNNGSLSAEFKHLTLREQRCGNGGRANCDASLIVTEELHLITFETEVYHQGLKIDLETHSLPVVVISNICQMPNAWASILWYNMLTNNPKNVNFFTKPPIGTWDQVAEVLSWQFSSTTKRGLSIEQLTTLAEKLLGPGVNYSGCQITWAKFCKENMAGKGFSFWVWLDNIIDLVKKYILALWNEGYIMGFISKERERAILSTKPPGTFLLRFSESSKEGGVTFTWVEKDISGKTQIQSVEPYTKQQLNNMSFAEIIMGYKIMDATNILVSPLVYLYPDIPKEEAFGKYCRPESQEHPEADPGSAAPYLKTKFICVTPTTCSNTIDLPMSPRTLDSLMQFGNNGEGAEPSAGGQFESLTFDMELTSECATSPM
Chain of Bile acid receptor (Homo sapiens) (Q96RI1 whole entry, looked up): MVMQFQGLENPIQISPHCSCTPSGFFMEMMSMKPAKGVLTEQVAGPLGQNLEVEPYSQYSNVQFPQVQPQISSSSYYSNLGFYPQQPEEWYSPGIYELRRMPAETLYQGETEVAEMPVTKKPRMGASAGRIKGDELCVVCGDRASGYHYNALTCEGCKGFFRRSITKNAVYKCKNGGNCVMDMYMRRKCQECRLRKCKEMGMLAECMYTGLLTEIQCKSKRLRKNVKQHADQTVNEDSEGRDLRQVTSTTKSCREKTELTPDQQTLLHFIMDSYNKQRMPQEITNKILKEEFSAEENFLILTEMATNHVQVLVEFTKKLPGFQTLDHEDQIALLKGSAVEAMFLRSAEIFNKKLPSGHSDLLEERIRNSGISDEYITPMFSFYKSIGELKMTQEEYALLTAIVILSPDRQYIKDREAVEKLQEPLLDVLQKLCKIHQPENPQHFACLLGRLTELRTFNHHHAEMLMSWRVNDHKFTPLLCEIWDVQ
Chain of Transcription factor Sp1 (Homo sapiens) (P08047 whole entry, looked up): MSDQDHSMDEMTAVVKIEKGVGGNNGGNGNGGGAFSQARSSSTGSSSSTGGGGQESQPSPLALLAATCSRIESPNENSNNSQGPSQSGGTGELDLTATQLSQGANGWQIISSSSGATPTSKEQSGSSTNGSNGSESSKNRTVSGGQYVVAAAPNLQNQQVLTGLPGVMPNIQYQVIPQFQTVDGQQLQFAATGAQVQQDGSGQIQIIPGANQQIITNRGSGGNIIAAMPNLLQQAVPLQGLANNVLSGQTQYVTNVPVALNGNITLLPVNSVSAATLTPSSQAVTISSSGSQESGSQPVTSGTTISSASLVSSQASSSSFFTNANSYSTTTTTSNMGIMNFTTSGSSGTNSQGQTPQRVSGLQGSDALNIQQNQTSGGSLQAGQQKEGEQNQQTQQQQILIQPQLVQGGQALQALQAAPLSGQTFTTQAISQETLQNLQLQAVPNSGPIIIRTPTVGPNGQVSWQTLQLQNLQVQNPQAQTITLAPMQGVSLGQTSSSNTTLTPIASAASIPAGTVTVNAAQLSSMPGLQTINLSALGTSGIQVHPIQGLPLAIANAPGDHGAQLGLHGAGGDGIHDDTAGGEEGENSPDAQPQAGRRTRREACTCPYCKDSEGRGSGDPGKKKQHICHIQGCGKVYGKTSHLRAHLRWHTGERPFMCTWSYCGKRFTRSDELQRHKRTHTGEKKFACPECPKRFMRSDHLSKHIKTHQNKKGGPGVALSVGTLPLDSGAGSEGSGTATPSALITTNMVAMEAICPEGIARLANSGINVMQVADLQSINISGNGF
Chain of Hypoxia-inducible factor 1-alpha (Homo sapiens) (Q16665 whole entry, looked up): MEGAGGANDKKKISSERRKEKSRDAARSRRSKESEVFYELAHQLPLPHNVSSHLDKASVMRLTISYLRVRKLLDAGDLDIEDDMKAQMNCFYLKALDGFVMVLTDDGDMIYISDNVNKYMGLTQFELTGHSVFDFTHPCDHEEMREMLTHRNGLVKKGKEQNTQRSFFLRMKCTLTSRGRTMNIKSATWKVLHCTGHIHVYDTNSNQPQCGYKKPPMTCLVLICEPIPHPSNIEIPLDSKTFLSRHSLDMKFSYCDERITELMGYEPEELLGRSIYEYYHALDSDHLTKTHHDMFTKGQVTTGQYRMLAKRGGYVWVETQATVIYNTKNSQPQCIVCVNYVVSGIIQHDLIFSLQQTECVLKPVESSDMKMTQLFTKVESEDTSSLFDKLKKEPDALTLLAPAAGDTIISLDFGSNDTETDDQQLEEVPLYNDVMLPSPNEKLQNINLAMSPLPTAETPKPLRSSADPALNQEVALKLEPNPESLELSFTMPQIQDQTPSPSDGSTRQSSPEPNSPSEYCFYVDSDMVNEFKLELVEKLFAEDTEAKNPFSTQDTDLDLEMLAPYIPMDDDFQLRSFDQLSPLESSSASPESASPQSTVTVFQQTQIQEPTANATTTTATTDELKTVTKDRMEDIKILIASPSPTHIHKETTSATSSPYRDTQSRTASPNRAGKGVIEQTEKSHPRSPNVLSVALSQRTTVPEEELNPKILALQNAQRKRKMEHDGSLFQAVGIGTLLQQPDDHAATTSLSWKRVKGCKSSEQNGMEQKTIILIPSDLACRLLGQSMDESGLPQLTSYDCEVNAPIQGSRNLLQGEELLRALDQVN
Chain of Paired box protein Pax-6 (Homo sapiens) (P26367 whole entry, looked up): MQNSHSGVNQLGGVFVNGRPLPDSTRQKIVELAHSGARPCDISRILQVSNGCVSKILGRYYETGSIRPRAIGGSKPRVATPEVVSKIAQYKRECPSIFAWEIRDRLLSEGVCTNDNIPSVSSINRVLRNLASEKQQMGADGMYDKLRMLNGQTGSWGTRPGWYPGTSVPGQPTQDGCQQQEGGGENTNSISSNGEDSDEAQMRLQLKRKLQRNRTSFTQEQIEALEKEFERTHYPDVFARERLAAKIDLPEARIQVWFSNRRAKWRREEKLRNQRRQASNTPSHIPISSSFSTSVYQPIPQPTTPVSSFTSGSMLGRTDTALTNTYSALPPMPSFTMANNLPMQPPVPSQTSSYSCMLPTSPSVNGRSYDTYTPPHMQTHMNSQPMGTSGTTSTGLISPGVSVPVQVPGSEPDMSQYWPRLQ

One may read the AC50 as the concentration at which the activity in the assay is half-maximal. In the case of `CC(C)(C)NC(=O)[C@H]1CC[C@H]2[C@@H]3CC[C@H]4NC(=O)C=C[C@]4(C)[C@H]3CC[C@]12C`, the compound was classed as inactive in experiment [1], in [2], in experiment [3], in experiment [4], in experiment [5] and in [6]. The result in [7], in experiment [9], in [11], in experiment [12], in [13] and in experiment [14] was inactive. The result in experiment [15] and in experiment [16] was inactive. In addition, the values for the AC50 in experiment [8] and in experiment [10] were 68.3 µM (active) and 14.1 µM (active), respectively.

Consider `CCCC/C=C/C=C\C=O`, for which the AC50 was 128 µM (active) in experiment [1]; 71.6 µM (active) in experiment [2]; 100 µM (active) in [3]; 100 µM (active) in experiment [8]; 100 µM (active) in experiment [18]; 2.79 µM (active) in [10]. The AC50 in experiment [19] is 162 µM (active). For the same compound, the call in experiment [4], in experiment [5], in experiment [17], in [6], in experiment [9] and in experiment [12] was inactive. Further, the outcome in experiment [13], in experiment [14], in experiment [15] and in experiment [16] was inactive.

In the case of `CCN1CCCC1=O`, the outcome in experiment [1], in [2], in [3], in experiment [17], in experiment [6] and in [7] was inactive. Also, the result in experiment [9], in experiment [10], in experiment [12], in experiment [19], in [13] and in experiment [14] was inactive. Moreover, the result in experiment [15] and in [16] was inactive.

As to `CCCCCCCCCC(C)=O`, the compound was classed as inactive in experiment [1], in [20], in experiment [3], in experiment [4], in experiment [5] and in [17]. The outcome in experiment [6], in experiment [7], in experiment [8], in experiment [9], in experiment [18] and in [10] was inactive. For the same compound, the compound was classed as inactive in [11], in [19], in experiment [13], in experiment [14], in experiment [15] and in experiment [16].
